# Reference: PMC5540273 (PLoS ONE, 2017)
# System: CAMKK1
# Conditions: concentration: 1 μM, replicates: in singlicate; n = 1
# 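Also: KINOMEscan kinase panel screen.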
row,SMILES,%Inh [%]
1,COc1cccc(C(=O)Nc2cccc(Oc3ccc4nc(NC(=O)C5CC5)cn4n3)c2)c1,6
2,Cl.Cl.NCC(NC(=O)c1cc(-c2ccccc2)c(-c2ccnc3[nH]ccc23)s1)c1ccccc1 (centres unmarked) [GSK1321561],15
3,CC(=O)Nc1nc2cnc(Nc3cc(NC(=O)c4cccc(C5(C#N)CC5)c4Cl)ccc3C)nc2s1,14
4,COc1cccc(NC(=O)NC2CCN(c3ccnc(Nc4cc(OC)c(OC)c(OC)c4)n3)C2)c1 (centres unmarked) [GSK1379763],40
5,COc1cc2c(cc1OCCN1CCNCC1)ncc1c3ccc(C#N)cc3[nH]c21,80
6,CSc1cccc2c(-c3ccncn3)c(-c3ccc(F)cc3)nn12 [GW514786],0
7,Cn1cc(-c2ccc3c(c2)CCN3C(=O)Cc2cccc(Cl)c2)c2c(N)ncnc21 [GSK2606590],19
8,CCS(=O)(=O)c1ccc(OC)c(Nc2nccc(-c3c(-c4cccc(NC(=O)c5c(F)cccc5F)c4)nn4ncccc34)n2)c1 [GSK326180],0
9,CCn1c(-c2nonc2N)nc2c(C#CC(C)(C)O)ncc(OCCCCN)c21.O=C(O)C(F)(F)F.O=C(O)C(F)(F)F [GSK507274],0
10,O=C(Nc1cccc(-c2nn3ccccc3c2-c2ccnc(Nc3cccc(C(F)(F)F)c3)n2)c1)c1c(F)cccc1F [GSK292658],16
11,CN(c1ccc(NC(=O)Nc2cc(C(F)(F)F)ccc2F)cc1)c1ccnc(Nc2ccc(S(N)(=O)=O)cc2)n1 [GW809893],16
12,COc1cc(Nc2ncc3c(C)nc(-c4cc5ccccc5[nH]4)n3n2)cc(OC)c1OC [GW869516],13
13,Cc1ccc(C)c(NC(=O)NC2CCN(c3ccnc(Nc4ccc(F)cc4)n3)C2)c1 (centres unmarked) [GSK1379720],0
14,c1ccc(Oc2ccc(Nc3ccnc4cc(-c5ccc(CNCCN6CCOCC6)o5)ccc34)cc2)nc1 [GW567145],0
15,COc1cc(Nc2nccc(-c3c(-c4cccc(NC(=O)c5c(F)cccc5F)c4)nn4ncccc34)n2)cc(OC)c1OC [GSK327238],24
16,COc1cc(Nc2nccc(N3CCC(NC(=O)Nc4cccc(C(C)=O)c4)C3)n2)cc(OC)c1OC (centres unmarked) [GSK1379753],0

row,SMILES,%Inh [%]
1,Cl.Cl.NCC(NCc1ccc(-c2ccnc3[nH]ccc23)s1)c1ccccc1 (centres unmarked) [GSK1321565],0
2,Oc1cc(Nc2ccnc3cc(I)ccc23)ccc1F [GW552771],8
3,Cc1ccc(C(=O)Nc2ccc(Nc3ccnc4cc(-c5nccs5)ccc34)cc2O)cc1.Cl [GW494702],3
4,C[C@@H]1CC[C@@H](C(=O)Nc2ccccc2)CN1c1cc(-c2ccc3c(N)n[nH]c3c2)nc(N)n1 [GSK2286062],0
5,Nc1ncc(-c2cccnc2)c2scc(-c3ccc4c(c3)CCN4C(=O)Cc3ccccc3)c12 [GSK683281],34
6,Cl.c1ccc(-c2ccc3c(Nc4ccc5[nH]ccc5c4)ccnc3c2)nc1 [GW440138],3
7,CCn1c(-c2nonc2N)nc2c(C#CC(C)(C)O)nc(OC[C@H](N)c3ccccc3)cc21 [GSK943949],0
8,Cn1cc(-c2ccc3c(c2)CCN3C(=O)Cc2cccc(F)c2)c2c(N)ncnc21 [GSK2603358],26
9,O=C(Nc1cccc(-c2nn3ncccc3c2-c2ccnc(Nc3ccccc3)n2)c1)c1c(F)cccc1F [GSK198271],0
10,COc1cc(Nc2nccc(-c3c(-c4cccc(NC(=O)c5c(F)cccc5F)c4)nn4ccccc34)n2)cc(OC)c1OC [GSK323521],40
11,FC(F)(F)c1ccc(/C=C/c2cncnc2Nc2ccc3[nH]c(Cc4ccccc4)nc3c2)cc1 [GW709199],19
12,CC(C)(C)c1ccc2nccc(Nc3cccc(O)c3)c2c1 [GW856795],2
13,CCc1ccc(-c2ccc3c(c2)-c2c(cnn2C)S(=O)(=O)N3C)cc1,13
14,COc1cccc(C2=C(Nc3ccc(Cl)c(C(=O)O)c3)C(=O)NC2=O)c1 [SB-390769],0
15,NCCCC(NC(=O)c1cc(Br)c(-c2ccnc3[nH]ccc23)s1)c1ccccc1.O=C(O)C(F)(F)F.O=C(O)C(F)(F)F (centres unmarked) [GSK1287544],30
16,COC(=O)Nc1nc2ccc(Oc3ccc(NC(=O)Nc4cc(C(F)(F)F)ccc4F)cc3)cc2n1C.Cl [GW692089],4
